Results filed as inconclusive are left out. Calls of active or inactive are those of the source. Calls follow the shape of the dose curve; as a rule, active = well fitted inhibition curve with a large enough effect; inconclusive = small, poorly fitted or top-dose-only effect; inactive = flat fitted curve, though single readings scatter.
What was measured:
Assay in all cases: Cytotoxic Profiling of Annotated Libraries Using Quantitative High-Throughput Screening (AID 1296008); also: nearly all actives have a fitted effect of over 60% in size
Conditions in all cases: Five cell lines viability, CellTiter-Glo ATP luminescence, 48-72 h; max response: hits give low values
CRL-7250 = normal cell line; test system: CRL-7250
Summary of the method: (§1)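 Compounds were pin-transferred onto cells and incubated 48 or 72 hr at 37 degree Celsius, 95% humidity. CellTiter-Glo was added, plates sat 10 min at room temperature, then ATP-coupled luminescence was imaged as the viability read-out.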

HaCat = test system: HaCat
Summary of the method: as §1

KB-3-1 = test system: KB-3-1
Summary of the method: as §1

NIH3T3 = test system: NIH3T3
Summary of the method: as §1
% is scaled to controls: 0 for no effect and ±100 for the full control effect; potency is read from the fitted curve at half-maximal effect.

CCOc1ccc(Cc2nc(-c3c(C)nc4ccccn34)cs2)cc1
inactive: max response (HaCat) -17.5%
active: Potency (CRL-7250) 51.7 nM | Potency (KB-3-1) 25.9 nM | Potency (NIH3T3) 46.1 nM

CC(=O)O[C@@H]1C[C@]2(C)[C@@]3(CCC4[C@@]5(C)CC[C@H](O[C@@H]6O[C@H](C(=O)O)[C@@H](O)[C@H](OC7OC(CO)C(O)C(O)[C@H]7O[C@@H]7O[C@@H](C)[C@H](O)[C@@H](O)[C@H]7O[C@@H]7OC[C@](O)(CO)[C@H]7O)[C@H]6OC6OC(CO)C(O)C(O)C6O)C(C)(C)C5CC[C@]42C)OC[C@@]12CCC(C)(C)CC23 (some centres undefined)
inactive: max response (CRL-7250) -2.03% | max response (HaCat) 0.508% | max response (KB-3-1) -5.11% | max response (NIH3T3) 0.621%

CC(C)/C=C1\NC(=O)C(C(C)C)n2c1nc1ccccc1c2=O (centres undefined)
inactive: max response (CRL-7250) 2.92% | max response (HaCat) -9.75% | max response (KB-3-1) -2.24% | max response (NIH3T3) -0.19%

CCc1c(Cl)c(O)c(Cl)c(O)c1C(=O)O[C@H]1[C@H](O)[C@H](OC)[C@H](OC/C2=C\C=C\C[C@H](O)/C(C)=C\[C@H](CC)[C@@H](O[C@@H]3OC(C)(C)[C@@H](OC(=O)C(C)C)[C@H](O)[C@@H]3O)/C(C)=C/C(C)=C/C[C@@H]([C@@H](C)O)OC2=O)O[C@@H]1C
inactive: outcome (CRL-7250) | max response (HaCat) -22.3% | max response (KB-3-1) -8.77% | outcome (NIH3T3)

C[C@@H]1O[C@@H](O[C@H]2[C@H](O[C@H]3CC[C@@]4(C)C(CC[C@]5(C)C4C=C[C@]46OC[C@@]7(CCC(C)(C)C[C@H]74)[C@@H](O[C@@H]4O[C@@H](C)[C@H](O)[C@@H](O)[C@H]4O)C[C@]65C)[C@]3(C)CO)O[C@H](CO)[C@@H](O)[C@@H]2O[C@@H]2O[C@H](CO)[C@@H](O)[C@H](O)[C@H]2O)[C@H](O)[C@H](O)[C@H]1O (some centres undefined)
inactive: max response (CRL-7250) -7.16% | max response (HaCat) -9.32% | max response (KB-3-1) -1.23% | max response (NIH3T3) -25.1%

CCC(C)c1ccc(NC(=O)Cn2cnc3c2c(=O)n(C)c(=O)n3C)cc1 (centres undefined)
inactive: max response (CRL-7250) -7.14% | max response (HaCat) -17.7% | max response (KB-3-1) -2.48% | max response (NIH3T3) -2.04%

COc1cc2c(cc1O)C1(Cc3ccc4c(c3C1O)OCO4)[N+](C)([O-])CC2 (centres undefined)
inactive: outcome (CRL-7250) | max response (HaCat) -20.1% | outcome (KB-3-1) | max response (NIH3T3) -2.31%

CCC(CC)(NC(=O)C(C)C)C(=O)N[C@@H](CCCN=C(N)N)C(=O)NC1(C(=O)NC(c2ccc(F)cc2)c2ccc(F)cc2)CCCC1
inactive: max response (CRL-7250) 2.72% | max response (HaCat) -3.8% | max response (KB-3-1) 7.28% | max response (NIH3T3) -2.32%

NS(=O)(=O)c1ccc(N2CCN(CC[C@@H]3OCCc4ccccc43)CC2)cc1
inactive: max response (CRL-7250) -8.79% | max response (HaCat) -12.7% | max response (KB-3-1) -10.3% | max response (NIH3T3) -0.981%

C=CC(C)(O)CC/C=C(\C)C(=O)OC1C(O)C(CO)OC(OC(=O)C23CCC(C)(C)CC2C2=CCC4C5(C)CCC(OC6OC(COC7OCC(OC(C)=O)C(O)C7OC7OC(COC(C)=O)C(O)C(O)C7OC(C)=O)C(O)C(O)C6OC6OCC(O)C(O)C6O)C(C)(C)C5CCC4(C)C2(C)C(O)C3O)C1OC1OCC(OC2OCC(O)C(OC3OCC(O)C(O)C3O)C2O)C(O)C1O (centres undefined)
inactive: max response (HaCat) -18.3% | max response (KB-3-1) -19.5% | max response (NIH3T3) -5.37%
active: Potency (CRL-7250) 891 nM

Nc1c(S(=O)(=O)c2ccccc2)c2nc3ccccc3nc2n1-c1ccc(F)cc1
inactive: max response (CRL-7250) 2.31% | max response (HaCat) -0.67% | max response (KB-3-1) 9.53% | outcome (NIH3T3)

CC(C)n1c(=O)c(C(=O)NC2CC3CCC(C2)N3C[C@@H](O)CN(C)S(C)(=O)=O)cc2ccccc21 (some centres undefined)
inactive: max response (CRL-7250) -15.6% | max response (HaCat) -16.2% | max response (KB-3-1) -11.4% | max response (NIH3T3) -22.5%

COCC(c1ccc(C(F)(F)F)cc1)N1CCN(C2(C)CCN(C(=O)c3c(C)ncnc3C)CC2)CC1C (centres undefined)
inactive: max response (CRL-7250) 4.87% | max response (HaCat) -10.9% | max response (KB-3-1) 8.07% | outcome (NIH3T3)

O=C(CSc1nc2ccccc2c(=O)n1-c1ccccc1)Nc1ccc2c(c1)CCC2
inactive: max response (CRL-7250) 1.59% | max response (HaCat) -10.2% | outcome (KB-3-1) | max response (NIH3T3) -0.829%

CO[C@H]1O[C@@H]2O[C@@]3(C)CCC4[C@H](C)CCC([C@H]1C)[C@]42OO3 (some centres undefined)
inactive: outcome (CRL-7250) | max response (HaCat) -12.1% | outcome (KB-3-1) | outcome (NIH3T3)

C[C@@H](O[C@H]1OCCN(Cc2nn(P(=O)(O)O)c(=O)[nH]2)[C@H]1c1ccc(F)cc1)c1cc(C(F)(F)F)cc(C(F)(F)F)c1
inactive: max response (CRL-7250) 0.664% | max response (HaCat) -1.44% | max response (KB-3-1) 6.69% | max response (NIH3T3) -9.38%
